# Results as given in PubChem BioAssay (Tox21).
# Values without a mark were called inactive. Results filed as inconclusive are left out. A call without a number means that no potency is given here. The source made the active and inactive calls. Unless noted, calls follow the shape of the full dose curve.
# How the values were obtained:
# [1] = Nuclear factor erythroid 2-related factor 2/antioxidant responsive element (Nrf2/ARE) small molecule agonists: luciferase reporter gene qHTS assay in human keratinocytes (AID 1919969); also: nearly all actives have a fitted effect of over 35% in size; also: potency is read from the fitted curve at half-maximal effect
# [2] = target: Gonadotropin-releasing hormone receptor (Homo sapiens) (UniProt P30968); test: Human gonadotropin-releasing hormone receptor (GnRHR) small molecule agonists, calcium flux assay in GnRHR-HEK293 cells (AID 1920063); also: nearly all actives have a fitted effect of over 35% in size; also: potency is read from the fitted curve at half-maximal effect
# Sequence of Gonadotropin-releasing hormone receptor (Homo sapiens) (P30968 whole entry, looked up): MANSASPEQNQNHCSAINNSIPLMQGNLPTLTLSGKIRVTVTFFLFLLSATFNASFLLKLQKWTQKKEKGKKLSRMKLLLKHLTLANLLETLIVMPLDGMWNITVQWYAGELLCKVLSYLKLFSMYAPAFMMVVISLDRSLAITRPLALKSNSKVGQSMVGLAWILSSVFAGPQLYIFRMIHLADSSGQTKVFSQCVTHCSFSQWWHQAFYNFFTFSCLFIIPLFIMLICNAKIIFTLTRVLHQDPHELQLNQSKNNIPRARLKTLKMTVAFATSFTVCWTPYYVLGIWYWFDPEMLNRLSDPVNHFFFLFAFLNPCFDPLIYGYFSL
# Procedure, shortened: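 Stable human GnRHR HEK293 line. 18 h plating, then calcium dye for 1 h at 37 C. Agonist-mode compound addition from DMSO stocks; fluorescence monitored 3 min.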
# [3] = target: KiSS-1 receptor (Homo sapiens) (UniProt Q969F8); test: Human kisspeptin (KISS1R) small molecule agonists, calcium flux assay in KISS1R-HEK293 cells (AID 1920064; active = well fitted activation curve with a large enough effect in the repeat runs)
# Sequence of KiSS-1 receptor (Homo sapiens) (Q969F8 whole entry, looked up): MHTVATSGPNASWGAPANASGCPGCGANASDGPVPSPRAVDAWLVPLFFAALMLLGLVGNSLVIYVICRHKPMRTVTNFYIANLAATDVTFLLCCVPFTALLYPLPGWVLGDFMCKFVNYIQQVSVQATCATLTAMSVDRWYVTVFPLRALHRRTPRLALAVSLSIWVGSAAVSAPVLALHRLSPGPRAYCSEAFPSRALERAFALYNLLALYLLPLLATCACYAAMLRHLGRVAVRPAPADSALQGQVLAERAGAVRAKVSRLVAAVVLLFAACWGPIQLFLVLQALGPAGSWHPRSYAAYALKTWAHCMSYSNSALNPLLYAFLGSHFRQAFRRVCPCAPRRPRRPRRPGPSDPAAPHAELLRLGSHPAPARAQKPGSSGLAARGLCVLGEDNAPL
# Procedure, shortened: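 After overnight (18 h) culture at 37 C/5% CO2, human KISS1R-HEK293 cells received calcium dye for 1 h, then test compound; emission at 540 nm (excitation 480 nm) was tracked for 3 min.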
# [4] = G protein-coupled receptor (GPCR) small molecule agonists, calcium flux assay: HEK293 wild type cell line counter screen (AID 1920065)
# Procedure, shortened: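 Following 18 h incubation at 37 C/5% CO2, plates got calcium dye for 1 h; compounds, ATP or DMSO were then pinned in and fluorescence followed kinetically (480/540 nm).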
# [5] = p53 small molecule agonists, cell-based qHTS assay with human liver microsomes (AID 1963577);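 also: p53 response element beta-lactamase reporter cells with liver microsomes plus NADPH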
# Procedure, shortened: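 Reporter activation was measured by LiveBLAzer fluorescence intensity in p53RE-bla cells, which had been exposed to compounds for 16 h at 37 C alongside 0.5 mg/mL human liver microsomes and 0.5 mg/mL NADPH (final concentrations).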
# [6] = p53 small molecule agonists, cell-based qHTS assay with rat liver microsomes (AID 1963578)
# Procedure, shortened: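 Compound in DMSO added to p53RE-bla cells 5 h post-plating; rat microsomes/NADPH 0.5 mg/mL final; 16 h, 37 C; LiveBLAzer 2 h RT.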
# [7] = p53 small molecule agonists, cell-based qHTS assay with human liver microsomes: qHTS cell viability counter screen (AID 1963579); also: nearly all actives have a fitted effect of over 45% in size
# Procedure, shortened: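 HLM-supplemented (0.5 mg/mL final) and NADPH-supplemented (0.5 mg/mL final) p53RE-bla cultures, 4,000 cells per well, were dosed with compounds in DMSO for 16 h at 37 C; luminescent ATP detection (CellTiter-Glo, 30 min, room temperature) quantified surviving cells.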
# [8] = p53 small molecule agonists, cell-based qHTS assay with rat liver microsomes: qHTS cell viability counter screen (AID 1963580); also: nearly all actives have a fitted effect of over 45% in size
# Procedure, shortened: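 Cytotoxicity counter screen: intracellular ATP measured by CellTiter-Glo luminescence in the same wells as the beta-lactamase reporter read, on HCT-116 p53RE-bla cells exposed 16 h at 37 C to compounds with rat liver microsomes and NADPH, each 0.5 mg/mL final.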
# [9] = p53 small molecule agonists, cell-based qHTS assay: qHTS cell viability counter screen (AID 1963581); also: nearly all actives have a fitted effect of over 45% in size
# Procedure, shortened: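 qHTS counter screen: 16 h compound exposure at 37 C of p53RE-bla HCT-116 cells (4,000 per well, seeded 5 h prior), cell viability by ATP luminescence.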
# [10] = p53 small molecule agonists, cell-based qHTS assay (AID 1963582; active = well fitted activation curve with a large enough effect in the signal ratio in the repeat runs, not every such curve was filed as active; the % refers to the signal ratio)
# Procedure, shortened: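 Measured: fluorescence from cleaved LiveBLAzer substrate. System: p53RE-bla cells, 16 h compound treatment at 37 C, 2 h substrate step at room temperature.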
# [11] = target: Muscarinic acetylcholine receptor M1 (Homo sapiens) (UniProt P11229); test: Cholinergic receptor muscarinic 1 (CHRM1) small molecule antagonists, cell-based qHTS assay (AID 1963588); also: nearly all actives have a fitted effect of over 40% in size
# Sequence of Muscarinic acetylcholine receptor M1 (Homo sapiens) (P11229 whole entry, looked up): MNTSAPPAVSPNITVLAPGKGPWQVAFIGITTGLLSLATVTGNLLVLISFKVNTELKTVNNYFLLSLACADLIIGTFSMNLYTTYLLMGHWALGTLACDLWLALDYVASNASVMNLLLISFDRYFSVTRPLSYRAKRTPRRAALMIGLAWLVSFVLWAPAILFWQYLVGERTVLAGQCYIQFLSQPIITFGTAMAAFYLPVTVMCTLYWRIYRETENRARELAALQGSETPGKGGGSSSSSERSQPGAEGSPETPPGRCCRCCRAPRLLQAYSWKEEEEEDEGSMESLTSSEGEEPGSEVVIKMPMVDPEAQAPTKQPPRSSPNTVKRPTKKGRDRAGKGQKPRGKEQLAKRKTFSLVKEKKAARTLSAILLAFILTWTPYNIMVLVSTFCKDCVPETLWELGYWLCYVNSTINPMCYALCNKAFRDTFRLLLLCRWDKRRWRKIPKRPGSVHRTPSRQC
# Procedure, shortened: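 Compounds were tested at 15 concentrations in three independent runs. Dye-loaded CHRM1-CHO cells were exposed 5 min at room temperature before stimulation by acetylcholine added at 50nM. Intracellular calcium was read kinetically on FDSS for 3 min.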
# [12] = target: Muscarinic acetylcholine receptor M1 (Homo sapiens) (UniProt P11229); test: Cholinergic receptor muscarinic 1 (CHRM1) small molecule agonists, cell-based qHTS assay (AID 1963589); also: nearly all actives have a fitted effect of over 35% in size
# Procedure, shortened: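 Kinetic fluorescence (1 s intervals) of calcium-sensitive dye in human M1 CHO cells after compound addition; cells pre-incubated 18 h at 37 C/5% CO2 and dye-loaded 1 h.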
# [13] = target: Beta-2 adrenergic receptor (Homo sapiens) (UniProt P07550); test: Adrenergic beta2 receptor (ADRB2) small molecule antagonists, cell-based qHTS assay (AID 1963592); also: series mostly up to about 92 µM; nearly all actives have a fitted effect of over 50% in size
# Sequence of Beta-2 adrenergic receptor (Homo sapiens) (P07550 whole entry, looked up): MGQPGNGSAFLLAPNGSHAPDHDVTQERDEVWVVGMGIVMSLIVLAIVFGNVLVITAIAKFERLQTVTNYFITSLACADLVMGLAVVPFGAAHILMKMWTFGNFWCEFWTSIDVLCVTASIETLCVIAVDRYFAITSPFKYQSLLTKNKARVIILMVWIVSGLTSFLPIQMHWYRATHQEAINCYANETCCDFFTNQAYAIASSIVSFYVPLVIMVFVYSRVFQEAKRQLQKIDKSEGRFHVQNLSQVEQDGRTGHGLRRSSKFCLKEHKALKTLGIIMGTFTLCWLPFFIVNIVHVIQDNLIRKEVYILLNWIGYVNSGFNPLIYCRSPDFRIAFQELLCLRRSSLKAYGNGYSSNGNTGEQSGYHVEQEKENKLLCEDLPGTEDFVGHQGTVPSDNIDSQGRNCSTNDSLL
# Procedure, shortened: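 Assay format: CHO-ADRB2 cells, 18-20hr seeding at 37C/5% CO2, then compound plus 1nM isoproterenol agonist mix for 0.5hr RT. Homogeneous time-resolved fluorescence cAMP detection after 1hr, expressed as 665/615 nm ratio.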
# [14] = target: D(2) dopamine receptor (Homo sapiens) (UniProt P14416); test: Dopamine D2 receptor (DRD2) small molecule agonists, cell-based qHTS assay (AID 1963594); also: nearly all actives have a fitted effect of over 35% in size
# Sequence of D(2) dopamine receptor (Homo sapiens) (P14416 whole entry, looked up): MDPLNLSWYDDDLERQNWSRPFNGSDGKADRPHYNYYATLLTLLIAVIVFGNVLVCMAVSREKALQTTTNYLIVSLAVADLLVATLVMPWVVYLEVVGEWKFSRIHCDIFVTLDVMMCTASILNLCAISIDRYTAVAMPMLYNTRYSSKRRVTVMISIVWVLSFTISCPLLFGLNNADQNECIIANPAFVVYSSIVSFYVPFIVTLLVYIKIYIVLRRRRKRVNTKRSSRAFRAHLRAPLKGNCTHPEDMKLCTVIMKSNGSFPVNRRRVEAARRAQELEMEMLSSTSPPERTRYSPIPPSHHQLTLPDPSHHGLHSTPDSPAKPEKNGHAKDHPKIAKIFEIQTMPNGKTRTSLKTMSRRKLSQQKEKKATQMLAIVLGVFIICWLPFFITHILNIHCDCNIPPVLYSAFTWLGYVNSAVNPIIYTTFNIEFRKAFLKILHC
# Procedure, shortened: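 HEK293 cells stably expressing human DRD2, pre-treated with PDE inhibitor Ro20-1724 (0.1 mM final) and compound 10 min at room temperature, then stimulated with NKH477 (200nM […]) for 30 min. cAMP read by HTRF (665/620 nm).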
# [15] = target: D(2) dopamine receptor (Homo sapiens) (UniProt P14416); test: Dopamine D2 receptor (DRD2) small molecule antagonists, cell-based qHTS assay (AID 1963595; active = well fitted inhibition curve with a large enough effect in the signal ratio in the repeat runs, with a control signal flat; the % refers to the signal ratio; also: potency is read from the fitted curve at half-maximal effect)
# Procedure, shortened: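 Human DRD2 antagonist qHTS measuring cAMP by HTRF. The cells are exposed to compound for 10 min, then to NKH477 (200 nM) and quinpirole (12 nM) for 30 min at RT, with Ro20-1724 (0.1 mM) present throughout.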
# [16] = target: 5-hydroxytryptamine receptor 2A (Homo sapiens) (UniProt P28223); test: 5-hydroxytryptamine receptor 2A (HTR2A) small molecule antagonists, cell-based qHTS assay (AID 1963586); also: nearly all actives have a fitted effect of over 45% in size
# Sequence of 5-hydroxytryptamine receptor 2A (Homo sapiens) (P28223 whole entry, looked up): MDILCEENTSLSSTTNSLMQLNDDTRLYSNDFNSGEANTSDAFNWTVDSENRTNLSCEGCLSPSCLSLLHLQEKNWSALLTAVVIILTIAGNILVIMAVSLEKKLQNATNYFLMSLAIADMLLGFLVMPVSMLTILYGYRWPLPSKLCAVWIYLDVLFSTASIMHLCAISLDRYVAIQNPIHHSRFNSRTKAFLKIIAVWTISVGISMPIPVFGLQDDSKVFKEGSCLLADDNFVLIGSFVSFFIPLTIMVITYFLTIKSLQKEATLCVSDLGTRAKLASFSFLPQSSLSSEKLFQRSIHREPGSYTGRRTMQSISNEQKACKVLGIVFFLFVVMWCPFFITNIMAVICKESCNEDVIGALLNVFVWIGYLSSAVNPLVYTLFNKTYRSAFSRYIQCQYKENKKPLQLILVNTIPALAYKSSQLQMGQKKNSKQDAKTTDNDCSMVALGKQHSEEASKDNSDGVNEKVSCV
# Procedure, shortened: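 CHO cells stably expressing human HTR2A were plated for 18 h at 37 C, then loaded with calcium dye for 1 h. Compounds were preincubated 5 min at room temperature before DOI (4 nM solution) was added. Kinetic fluorescence was read for 3 min.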
# [17] = target: 5-hydroxytryptamine receptor 2A (Homo sapiens) (UniProt P28223); test: 5-hydroxytryptamine receptor 2A (HTR2A) small molecule agonists, cell-based qHTS assay (AID 1963587); also: nearly all actives have a fitted effect of over 30% in size
# Procedure, shortened: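 CHO cells stably expressing human HTR2A, plated 18 h, loaded with calcium dye 1 h at 37 C. Agonist mode: compounds added and intracellular calcium fluorescence recorded kinetically for 2 min at 1 sec intervals.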
# [18] = cAMP Responsive Elements (CRE) small molecule agonists, cell-based qHTS assay (AID 1963590)
# Procedure, shortened: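 Test agents in DMSO were incubated 3 h at 37 C/5% CO2 with CRE-bla HEK 293T cells seeded 18 h earlier; LiveBLAzer B/G FRET substrate was added and read after 2 h at room temperature.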
# [19] = cAMP Responsive Elements (CRE) small molecule antagonists, cell-based qHTS assay (AID 1963591; active = well fitted inhibition curve with a large enough effect in the signal ratio in the repeat runs, not every such curve was filed as active; the % refers to the signal ratio)
# Procedure, shortened: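 Reporter line CRE-bla HEK 293T in dialyzed-FBS DMEM; cells preincubated 18 h, treated 3 h with compound plus NKH477 (0.25 uM final); LiveBLAzer FRET, 2 h RT.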
# [20] = target: Beta-2 adrenergic receptor (Homo sapiens) (UniProt P07550); test: Adrenergic beta2 receptor (ADRB2) small molecule agonists, cell-based qHTS assay (AID 1963593); also: potency is read from the fitted curve at half-maximal effect;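 as to activation: CHO cells stably overexpressing human ADRB2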
# Procedure, shortened: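 CHO cells stably over-expressing ADRB2 were plated overnight at 37C, then dosed with compounds plus a stimulation mix containing 100uM IBMX and 25uM Ro-20-1724 for 0.5hr at room temperature. cAMP was measured by HTRF competition, 1hr.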
SMILES,Potency [1],Potency [2],outcome [3],outcome [4],Potency [5],Potency [6],Potency [7],Potency [8],Potency [9],Potency [10],Potency [11],Potency [12],Potency [13],Potency [14],Potency [15],Potency [16],Potency [17],Potency [18],Potency [19],Potency [20]
COc1ccc(OC(=O)N(CC(=O)O)Cc2ccc(OCCc3nc(-c4ccccc4)oc3C)cc2)cc1,inactive,inactive,inactive,inactive,inactive,inactive,inactive,inactive,inactive,inactive,inactive,inactive,inactive,inactive,inactive,,,,,
Oc1cccc2cc3cccc(O)c3c(O)c12,inactive,inactive,inactive,inactive,inactive,inactive,inactive,inactive,inactive,inactive,inactive,inactive,inactive,inactive,inactive,inactive,inactive,inactive,,
O=c1[nH]cnc2nc[nH]c12,inactive,inactive,inactive,inactive,inactive,inactive,inactive,inactive,inactive,inactive,inactive,inactive,,,inactive,inactive,inactive,,inactive,
CC(C)COC(=O)c1ccccc1,inactive,inactive,inactive,inactive,inactive,inactive,inactive,inactive,inactive,inactive,inactive,inactive,,inactive,inactive,inactive,inactive,inactive,inactive,inactive
CC[C@H](NC(C)C)[C@H](O)c1ccc(O)c2[nH]c(=O)ccc12,inactive,12 nM (active),inactive,inactive,inactive,inactive,inactive,inactive,inactive,inactive,inactive,inactive,,inactive,94.4 nM (active),inactive,inactive,,,1.7 nM (active)
CCCCCCCC(C)=O,inactive,inactive,inactive,inactive,inactive,inactive,inactive,inactive,inactive,inactive,inactive,inactive,,,inactive,inactive,inactive,inactive,inactive,
Cc1ccccc1N1CCN(CCc2nnc3n2CCCC3)CC1,inactive,inactive,inactive,inactive,inactive,inactive,inactive,inactive,inactive,inactive,,,inactive,inactive,inactive,,,inactive,inactive,inactive
Cc1cc(C(C)(C)C)cc(C)c1CC1=NCCN1,inactive,inactive,inactive,inactive,inactive,inactive,inactive,inactive,inactive,inactive,,inactive,inactive,inactive,,,,inactive,inactive,
CC(C)=CC(=O)O,inactive,inactive,inactive,inactive,inactive,inactive,inactive,inactive,inactive,inactive,inactive,inactive,,inactive,inactive,inactive,inactive,inactive,,
O=C(OCC1(COC(=O)c2cccnc2)CCCC(COC(=O)c2cccnc2)(COC(=O)c2cccnc2)C1O)c1cccnc1,inactive,inactive,inactive,inactive,inactive,inactive,inactive,inactive,inactive,inactive,inactive,inactive,inactive,inactive,inactive,inactive,inactive,,,
CCc1cccc(C)c1N(C(=O)C(=O)O)C(C)COC (configuration not stated),inactive,inactive,inactive,inactive,inactive,inactive,inactive,inactive,inactive,inactive,inactive,inactive,inactive,inactive,inactive,inactive,inactive,inactive,inactive,
O=C(c1ccc(F)cc1)C1CCN(CCn2c(=O)[nH]c3ccccc3c2=O)CC1,inactive,inactive,inactive,inactive,inactive,inactive,inactive,inactive,inactive,inactive,inactive,inactive,inactive,inactive,inactive,,inactive,,,inactive
Cc1nnc(C(=O)NC(C)(C)c2nc(C(=O)NCc3ccc(F)cc3)c(O)c(=O)n2C)o1,inactive,inactive,inactive,inactive,inactive,inactive,inactive,inactive,inactive,inactive,inactive,inactive,inactive,,inactive,,inactive,,inactive,inactive
CCC(C)(CCC(C)C)C(=O)[O][Sn]([CH3])([CH3])[O]C(=O)C(C)(CC)CCC(C)C (configuration not stated),30.6 µM (active),inactive,inactive,inactive,inactive,inactive,inactive,inactive,inactive,inactive,inactive,,inactive,inactive,inactive,inactive,inactive,,inactive,
